Screening results: PubChem BioAssay, National Center for Advancing Translational Sciences (NCATS)
The sample as a whole holds a higher share of hits than the screen did.
BLM inh – blocks DNA unwinding by human BLM helicase; P54132; recombinant BLM DNA unwinding, fluorescence dequenching; Potency, µM (doses to about 56.1 µM), for the others: top-dose activity change, negative = inhibition, actives largely listed as inhibitors; 350,000 compounds, 0.2% hits; AID 2528;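 also: plate controls were vehicle for no effect and no enzyme for full effect; nearly all actives have a fitted effect of over 35% in size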
L3MBTL1 inh – inhibitors of human L3MBTL1; AID 485360; Potency, µM (titrated, usually from 57.1 µM), for inactives: at the top dose activity, negative = inhibition, usual class: inhibitors; 230,000 compounds, 0.66% hits; AlphaScreen L3MBTL1–H3K9me1 peptide binding; also: nearly all actives have a fitted effect of over 60% in size
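AlphaScreen assay: L3MBTL1 (50 nM final) was preincubated 30 min at room temperature with biotinylated H3(1-15)K9me1 peptide (75 nM final), then 30 min with library compounds; streptavidin donor and nickel chelate acceptor beads (10 ug/mL final) added, 30 min dark.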
APE1 inh – inhibitors of human APE1 endonuclease. P27695. recombinant APE1, TAMRA/BHQ-2 abasic DNA cleavage fluorescence. Potency, µM (series often up to 65.8 µM), for inactives: at the top dose activity change, negative = inhibition, hits mostly inhibitors. 350,000 compounds, 0.35% hits;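 also: plate controls were vehicle for no effect and reference inhibitor for full effect; nearly all actives have a fitted effect of over 55% in size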
Target sequence (P27695 whole entry, looked up): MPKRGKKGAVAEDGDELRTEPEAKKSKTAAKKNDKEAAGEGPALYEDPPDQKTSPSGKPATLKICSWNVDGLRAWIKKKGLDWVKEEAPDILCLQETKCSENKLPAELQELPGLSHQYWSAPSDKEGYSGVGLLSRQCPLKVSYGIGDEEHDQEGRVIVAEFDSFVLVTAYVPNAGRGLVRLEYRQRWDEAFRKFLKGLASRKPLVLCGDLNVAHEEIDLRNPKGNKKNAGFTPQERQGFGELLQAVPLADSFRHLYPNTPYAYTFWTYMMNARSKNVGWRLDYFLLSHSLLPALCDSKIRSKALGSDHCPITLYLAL
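APE1 at 0.75 nM final was preincubated with compound 15 min at room temperature, then 50 nM double-stranded THF abasic-site substrate (5'-TAMRA/3'-BHQ-2) was added. Fluorescence (ex 525/em 598 nm) was read kinetically; third-minus-first read gave activity.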
JMJD2E inh – JMJD2E (human) inhibition | JMJD2E catalytic domain, FDH-coupled NADH fluorescence (FDH is formaldehyde dehydrogenase) | Potency, µM (series often up to 57.1 µM), for inactives: at the highest dose activity change, negative = inhibition, most hits filed as inhibitors | 230,000 compounds, 1.6% hits; active = well fitted inhibition curve with a large enough effect, not every such curve was filed as active; inconclusive = small, poorly fitted or top-dose-only effect, or another doubt; inactive = no such curve, though single readings can be large or run the other way;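 also: 0% = wells with enzyme and -100% = buffer wells without enzyme; nearly all actives have a fitted effect of over 50% in size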
RECQ1 inh-1 – blocks DNA unwinding by human RECQ1. P46063. RECQ1 DNA unwinding, red fluorescence kinetic read. Potency, µM (series often up to 57.3 µM), without a hit: at the top dose activity, negative = inhibition, most hits filed as inhibitors. 240,000 compounds, 0.54% hits;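 also: plate controls were vehicle for no effect and no enzyme for full effect; nearly all actives have a fitted effect of over 30% in size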
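50 nM RECQ1T1 preincubated 15 min with compound in Tris pH 8.0 buffer with MgCl2, DTT, Tween-20 and 2.5 ug/ml poly(dI-dC); started with 200 nM TAMRA/BHQ-2 forked duplex and 2 mM ATP. Unwinding read as fluorescence (525/598 nm), two reads 2 h apart.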
RECQ1 inh conf – confirmation of human RECQ1 helicase inhibitors. shares compounds with RECQ1 inh-1. RECQ1 helicase DNA unwinding, fluorescence. Potency, µM (titrated, usually from 229 µM), without a hit: top-dose activity change, negative = inhibition, hits mostly inhibitors. 610 compounds, 28% hits; also: nearly all actives have a fitted effect of over 45% in size
RECQ1 ADP FP – counter-screen for RECQ1 inhibitors: ADP displacement | ADP fluorescence polarization displacement counterscreen | Potency, µM (series often up to 228 µM), without a hit: top-dose activity change, negative = inhibition, actives largely listed as inhibitors | shares compounds with RECQ1 inh-1 | 530 compounds, 27% hits; also: nearly all actives have a fitted effect of over 45% in size
RECQ1 inh-2 – confirmation of human RECQ1 helicase inhibitors. shares compounds with RECQ1 inh-1. Potency, µM (highest dose often 119 µM), without a hit: at the highest dose activity, negative = inhibition, usual class: inhibitors. 1,100 compounds, 15% hits. recombinant RECQ1 DNA unwinding, red fluorescence. AID 504841; also: nearly all actives have a fitted effect of over 50% in size
Numbers without * were called inactive; i = inactive; ? = inconclusive; nt = not tested or not shown; ! = a repeat was not active; [ ] = remark or other dose. Unless noted, calls follow the shape of the dose curve; as a rule, active = well fitted curve in the direction sought with a large enough effect; inconclusive = small, poorly fitted or top-dose-only effect, or another doubt; inactive = no such curve, though single readings can be large; an effect the other way counts as inactive or inconclusive. Unless noted, % is scaled to controls: 0 for no effect and ±100 for the full control effect; potency is read from the fitted curve at half-maximal effect.

SMILES	BLM inh	L3MBTL1 inh	APE1 inh	JMJD2E inh	RECQ1 inh-1	RECQ1 inh-2	others
COc1ccccc1/C=N/NC(=O)CC(=O)NCc1ccccc1	-1.1%	nt	?	-3.6%	-0.2%	nt
Cc1ccc(CNC(=O)C2CCN(S(=O)(=O)c3cccs3)CC2)o1	-0.5%	-20.0%	17.5%	?	?	-16.1%
CCCCC1=CC2=C(c3ccco3)C(=O)C(C)(OC(=O)c3ccc(OC)cc3)C(=O)C2=CN1Cc1ccccc1 (centres undefined)	-2.9%[12.4 µM]	nt	7.4%[12.4 µM]	15.8µM*!	?	-9.3%
Brc1ccc(/C=N/Nc2nc3ccccc3o2)cc1	-11.1%	nt	24.7%	nt	nt	nt
CCOC(=O)/C(C#N)=C/c1cc2ccccc2nc1Cl	-0.1%	-3.2%	1.4%	-0.8%	6.3%	nt
CCOC(=O)/C=C/c1nc(C(=O)OCC)c(C)c(=O)[nH]1	0.1%	3.3%	-6.2%	?	-2.3%	nt
Cc1ccc(-n2cccc2C(=O)NS(=O)(=O)c2ccc(C)cc2)cc1	-4.6%	-1.8%	1.0%	-0.6%	?	?
O=C(CC1NC(=O)NC1=O)NC1(C(=O)NC2CCCCC2)CCCCC1 (centres undefined)	1.3%	-2.3%	2.8%	-7.2%	-3.6%	nt
CC1CCC/C(=C\Nc2ccc(O)cc2)C1=O (centres undefined)	-7.8%	?	-5.0%	?	?	-27.8%
CCN(CC)N=Nc1ccc(C(=O)O)cc1	5.1%	6.7%	4.2%	0.5%	-8.3%	nt
CCN1C(=O)C(CC(=O)Nc2ccc(F)cc2)N(CCc2ccc(OC)cc2)C1=S (centres undefined)	-13.5%	2.2%	-6.8%	-16.8%	22.4µM*	-17.3%
COc1cc2[nH]c(C(=O)NCc3ccccc3)cc2c(OC)c1OC	-4.4%	nt	15.5%	nt	nt	nt
O=c1cc(-c2ccccc2)c2cc(Cl)ccc2[nH]1	-2.8%	nt	31.2%	nt	nt	nt
Nc1c(C(=O)Nc2ccc(F)cc2)sc2nc(-c3ccco3)ccc12	-13.8%	3.3%	?	?	22.4µM*	-15.8%
COc1ccc(-n2c(SCC(=O)Nc3nccs3)nnc2-c2ccoc2C)cc1	-6.1%	nt	-1.7%	-2.4%	-14.5%	nt	RECQ1 inh conf=6.6%;RECQ1 ADP FP=-12.0%
CCc1ccc(OCC(=O)NC2CC(C)(C)NC(C)(C)C2)cc1	-3.5%	2.8%	-5.7%	2.5%	?	13.3%
CCOc1ccc(NS(=O)(=O)c2cc(C(=O)NCCCN3CCCC3=O)ccc2C)cc1	nt	-3.0%	19.1%	nt	nt	nt
CCn1c(SCC(=O)OC)nc2sc3c(c2c1=O)CCC3	-22.0%	?	?	-1.5%	?	?
C[C@@H]1CN=C2N(CCNC(=O)CCC3CCCCC3)[C@H](Cc3ccc(O)cc3)CN21	2.7%	2.7%	0.2%	-10.3%	-2.7%	nt
O=C(CCCn1c(SCC(=O)c2ccc(O)c(O)c2)nc2ccccc2c1=O)NCC1CCCO1 (centres undefined)	-14.6%	?	28.2µM*	8.91µM*	14.1µM*	11.2µM*	RECQ1 inh conf=70.8µM*;RECQ1 ADP FP=-1.4%[91.9 µM]
CC1=CC(C)(C)Nc2ccc(Cc3ccc4c(c3)C(C)=CC(C)(C)N4)cc21	-17.6%	?	1.2%	?	-6.3%	nt
O=C(CSc1nccc(=O)[nH]1)NC1CCCc2ccccc21 (centres undefined)	-4.7%	7.8%	2.9%	-0.4%	-0.9%	nt
